Source: PubChem BioAssay AID422 (Emory University Molecular Libraries Screening Center, 2006)
Hit rate of the full screen: of about 160,000 compounds, about 310 (0.19%) were called active. Cut-off read from the data, not from the text of the source: active = inhibition above about 30%; inactive = the rest. The sample as a whole holds a higher share of actives than the screen did.

target: 14-3-3 protein gamma (Homo sapiens) (UniProt P61981); assay: modulators of 14-3-3 gamma protein binding, primary screen, biochemical, fluorescence polarization (AID 422); settings: FP, 14-3-3gamma / TMR-pS259-Raf peptide binding; at 40 µM; stronger effect = higher value;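 note: 0% = protein plus tracer without compound and 100% = blank with tracer alone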
Sequence (P61981 whole entry, looked up): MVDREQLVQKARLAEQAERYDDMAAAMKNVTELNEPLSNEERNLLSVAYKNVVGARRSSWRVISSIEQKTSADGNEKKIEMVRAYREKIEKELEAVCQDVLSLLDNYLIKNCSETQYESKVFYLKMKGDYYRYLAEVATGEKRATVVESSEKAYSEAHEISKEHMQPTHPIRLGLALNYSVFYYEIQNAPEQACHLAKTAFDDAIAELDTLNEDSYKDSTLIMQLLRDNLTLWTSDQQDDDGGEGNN

inhibition, inactive:
O=C1NCCCC1C(=O)NC1CCCCC1 (centres undefined) -10.1%
CCN(CC)c1ccc2cc(C(N)=O)c(=Nc3ccc(C(N)=O)cc3)oc2c1 3.05%
O=C(c1ccco1)N1CCN(c2cccc(Cl)c2)CC1 -9.3%
CN(Cc1ccccc1)S(=O)(=O)c1ccc2c(c1)CCN2C(=O)C1CCC1 -4.53%
O=C(Nc1cccc2cccnc12)c1cccc(N2C(=O)CCC2=O)c1 2.56%
COc1cc2c(cc1OC)C(COc1ccc3c(C)cc(=O)oc3c1)N(C(=O)c1cc(C)cc(C)c1)CC2 (centres undefined) -4.93%
CCCCNC(=O)c1c[nH]c2ccc(S(=O)(=O)Nc3cccc(OC)c3)cc2c1=O -22.6%
CCC(=O)N1CCc2cc(OC)c(OC)cc2C1COc1cccc(C(F)(F)F)c1 (centres undefined) -6%
COc1cc2ccccc2cc1C(=O)Nc1nc(-c2c(OC)ccc3ccccc23)cs1 -0.5%
Cc1ccc(-c2csc(Nc3ccccc3)n2)c(C)c1 -4.17%
COc1ccc(CNCC2OCCc3ccccc32)cc1OC (centres undefined) -5.29%
COc1ccc(NC(=O)Nc2cccc3cccnc23)cc1 -2.7%
O=C(NCCN1CCCC1)C1CCC(CNS(=O)(=O)c2ccc(Cl)cc2)CC1 (centres undefined) 1.41%
COC(=O)c1ccc2c(c1N)C(=O)c1ccccc1C2=O -200%
O=C(Nc1cccc2c1C(=O)c1ccccc1C2=O)c1ccccc1Br -33.2%
O=C(OC(c1ccccc1)c1nccc2ccccc12)c1ccc([N+](=O)[O-])cc1 (centres undefined) -10%
O=C(C1CCC(Cn2c(=O)[nH]c3ccccc3c2=O)CC1)N1CCN(Cc2ccccc2)CC1 (centres undefined) -3.1%
COc1ccc(CN2C(=O)CCC2(C)C(=O)NC2CCCCCC2)c(OC)c1 (centres undefined) -7.62%
Nc1ccc2c3c(cccc13)C(=O)NC2=O 14.8%
CC(NC(=O)C(Cc1ccc([N+](=O)[O-])cc1)N1C(=O)c2ccccc2C1=O)c1ccc(CCBr)cc1 (centres undefined) -10.4%
Cc1ccccc1CN1CCN(CC(=O)NCc2cccs2)C1=O -7.12%
CCN(CC)C(=O)CSc1nc2ccccc2n1S(=O)(=O)c1cccc([N+](=O)[O-])c1 -1.43%
O=C(Nc1ccccc1O)c1ccco1 -6.85%
CC1Cc2nc(SCC(=O)Nc3cccc(C(F)(F)F)c3)n(C)c(=O)c2S1 (centres undefined) -7.37%
O=S(=O)(Nc1ccccn1)c1ccccc1 -1.79%
COc1ccc(C2C=C(c3ccc(-c4ccccc4)cc3)Nc3ncnn32)cc1 (centres undefined) -7.71%
CCc1sc(-c2cc3cccc(OC)c3oc2=O)nc1-c1ccc(C)cc1 -56.6%
O=C(Nc1nc2ccccc2n1CCOc1ccccc1)c1cccs1 8.38%
COC(=O)c1ccc(NC(=O)c2ccco2)cc1 -6.08%
O=C(CCCOc1ccc(Br)cc1)Nc1ncc(Cc2ccc(F)cc2)s1 -2.12%
O=C(O)c1c[nH]c2ccc(S(=O)(=O)N3CCN(c4cccc(Cl)c4)CC3)cc2c1=O -20.1%
COc1cccc(C=Nc2cccc(C(=O)Nc3cccc4ccccc34)c2)c1O 2.57%
CCSCCSc1nc(C)cc(C)n1 -17.9%
C(=N\n1cnnc1)/c1cccnc1 -6.33%
Cc1ccc(NC(=O)c2cccc(Oc3ccc(C#N)cc3)c2)cc1 -12%
COc1cc(C2Nc3ccccc3NC3=C2C(=O)CC(c2ccccc2Cl)C3)cc(Cl)c1O (centres undefined) -12.8%
Cn1ccnc1SCC(=O)Nc1ccc(F)cc1 -12.9%
CC1CC(C)CN(C(=O)c2cc3c(=O)oc4ccccc4c3s2)C1 (centres undefined) -6.3%
CC1CC(C)CN(CCCNC(=O)C2c3ccccc3C(=O)N(C)C2c2cccs2)C1 (centres undefined) 4.52%
CCc1ccccc1NC(=O)c1cc2cc3ccc(OC)cc3nc2o1 17.8%
CN(C)c1ccc(Nc2cc(N3CCCC3)c3noc4c3c2C(=O)c2ccccc2-4)cc1 -88.4%
COc1ccc(NC(=O)c2cc([N+](=O)[O-])ccc2Cl)cc1OC -12.3%
CN(C(N)=O)C1CCS(=O)(=O)C1 (centres undefined) 2.31%
O=C(CN1CCCN(S(=O)(=O)c2ccc(Br)cc2)CC1)Nc1ccccc1F -7.48%
COc1ccc(C2C(C(=O)c3cccs3)=C(O)C(=O)N2CCN(C)C)cc1 (centres undefined) 11.4%
COc1ccc(CN2CCN(S(=O)(=O)c3cc(Br)c(Br)s3)CC2)c(OC)c1OC -1%
COc1cc(N=Cc2c(O)[nH]c3ccccc23)cc(OC)c1OC 1.7%
Cc1c(Cl)cccc1NC(=O)c1cc(S(=O)(=O)N2CCC(C)CC2)ccc1F -5.5%
Cc1cc2c(c(=O)[nH]1)C(=O)NC2=O -1.31%
Cc1cc(OCC(=O)Nc2ncc(S(=O)(=O)c3ccc([N+](=O)[O-])cc3)s2)cc(C)c1Cl -4.64%
O=C(Nc1cccc(-c2nc3ccccc3s2)c1)c1cccnc1Cl -17.9%
CCCC(=O)N(c1ccc2oc(C)c(C(=O)OC)c2c1)S(=O)(=O)c1cc([N+](=O)[O-])ccc1C -23.1%
CCCCCn1c(=O)[nH]c2cc(C(=O)NC(C)C)ccc2c1=O -3.1%
COC(=O)C1=C(C)NC2=C(C(=O)CC(c3ccccc3Cl)C2)C1c1ccc2c(c1)OCO2 (centres undefined) -2.26%

inhibition, active:
CN1C(=O)c2cccc3c(N)ccc(c23)C1=O 85.5%
CC1CN(C)C(C)CC1OC(=O)c1ccco1 (centres undefined) 34.5%
O=C1Nc2ccccc2C1=Nc1ccc(O)cc1 87.3%
CC(C)CCOC(=O)c1c2c(n3ccccc13)C(=O)c1ccccc1C2=O 34.6%
COc1ccc(-n2ncc3c(N4CCCc5ccccc54)ncnc32)cc1 43.9%
